# Only some compounds are listed: those with a hit (about 4.5% of all), similar ones and a draw of the others.
# Mdm2-MdmX inh – disrupts the human Mdm2-MdmX interaction; O15151+Q00987; SaOS-2 split-luciferase Mdm2/MdmX complementation, luminescence; inhibition, % at 8 µM; hit rate 3% among 330,000; AID 485346;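 active = inhibition of at least 50% at 8 µM in the primary screen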
# Target sequence (O15151 whole entry, looked up): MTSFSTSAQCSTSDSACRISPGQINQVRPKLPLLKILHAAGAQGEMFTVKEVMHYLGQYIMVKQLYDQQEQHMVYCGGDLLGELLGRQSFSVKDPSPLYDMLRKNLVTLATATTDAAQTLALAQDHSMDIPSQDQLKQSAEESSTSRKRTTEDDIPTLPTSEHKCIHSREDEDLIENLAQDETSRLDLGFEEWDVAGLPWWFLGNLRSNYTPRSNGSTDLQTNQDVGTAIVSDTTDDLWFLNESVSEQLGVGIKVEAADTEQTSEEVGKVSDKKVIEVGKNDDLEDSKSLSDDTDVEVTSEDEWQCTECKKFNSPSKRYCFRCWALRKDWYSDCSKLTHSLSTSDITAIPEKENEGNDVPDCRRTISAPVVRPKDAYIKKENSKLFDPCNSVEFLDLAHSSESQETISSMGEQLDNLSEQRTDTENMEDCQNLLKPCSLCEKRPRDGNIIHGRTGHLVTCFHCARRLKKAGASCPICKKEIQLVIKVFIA
# Target sequence (Q00987 whole entry, looked up): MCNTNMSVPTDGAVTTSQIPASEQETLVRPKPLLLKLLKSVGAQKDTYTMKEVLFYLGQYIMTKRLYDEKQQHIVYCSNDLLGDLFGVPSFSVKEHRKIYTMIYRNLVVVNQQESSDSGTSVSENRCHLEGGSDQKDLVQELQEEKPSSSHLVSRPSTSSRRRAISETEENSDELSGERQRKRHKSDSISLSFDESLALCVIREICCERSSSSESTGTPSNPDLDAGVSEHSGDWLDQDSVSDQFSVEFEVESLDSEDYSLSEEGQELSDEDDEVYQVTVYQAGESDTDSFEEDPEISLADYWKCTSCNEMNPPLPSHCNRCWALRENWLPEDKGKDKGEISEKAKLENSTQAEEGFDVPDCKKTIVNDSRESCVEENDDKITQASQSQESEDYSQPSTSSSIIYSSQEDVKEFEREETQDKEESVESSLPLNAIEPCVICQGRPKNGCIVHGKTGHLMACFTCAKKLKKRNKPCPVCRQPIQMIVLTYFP
# aSyn UTR inh – 5' untranslated region of α-synuclein, MLPCN primary screen; inhibition, % (tested at 7.5 µM); alpha-synuclein 5'UTR reporter, inhibitor activity; hit rate 0.82% among 300,000; in the data active = inhibition above about 60%; inconclusive = no clear call, values can overlap the other calls;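 also: H4 neuroglioblastoma cells stably carrying SNCA 5'UTR luciferase fusion; 0% = DMSO wells and 100% = positive control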
# Gli-Sufu antag – Gli-Sufu pathway antagonism. Sufu-KO-LIGHT fibroblasts, Gli luciferase reporter luminescence. inhibition, % at 5 µM. hit rate 0.74% among 340,000;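 active = inhibition above about 55%, limit read from the data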;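 also: 0% = DMSO-treated cells and 100% = wells with medium but no cells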
# 697 NFkB inh – lowers PMA/ionomycin-induced NF-kB signal in 697 B cells; inhibition, % at 4 µM; 697 B-cell NF-kB luciferase reporter, 16 h; hit rate 0.33% among 330,000; in the data active = inhibition above about 35%
# Jurkat NFkB inh – inhibitors of the PMA/ionomycin-induced NF-kB reporter in Jurkat cells; PMA/ionomycin-induced NF-kB luciferase reporter, luminescence; inhibition, % at 4 µM; hit rate 0.53% among 330,000; in the data active = inhibition above about 50%
# CSC inhib – cancer stem cell inhibition | cancer stem cell-like cells viability, luminescence | inhibition, % at 7.5 µM | hit rate 1.1% among 300,000 | AID 2717; in the data active = inhibition above about 75%; inconclusive = no clear call, values can overlap the other calls; tested in HMLE shEcad cells
# Jurkat NFkB conf – inhibitors of the PMA/ionomycin-induced NF-kB reporter in Jurkat cells, retest; shares compounds with Jurkat NFkB inh; Jurkat NF-kB luciferase, 16 h; inhibition, % at 4 µM; hit rate 27% among 2,700; AID 435020;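 active = inhibition reaching about 45% at 4 µM in either replicate, limit read from the data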;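 also: plate controls were PMA/ionomycin stimulated DMSO wells for no effect and unstimulated DMSO wells for full effect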
# * = called active by the depositor; ? = inconclusive; nt = not tested or not shown; + = active, no number.
SMILES,Mdm2-MdmX inh,aSyn UTR inh,Gli-Sufu antag,697 NFkB inh,Jurkat NFkB inh,CSC inhib,others
CCn1c(/C=C/c2c[nH]c3ccccc23)nc2ccccc2c1=O,-209.8,-176.4,-39.8,-232.1,-266.2,-12.4,Jurkat NFkB conf=-37.4
CC(C)(C)c1ccc(C(=O)Nc2ccc(F)cc2)s1,-181.1,-140.4,-89.6,9.4,-184.5,27.9,Jurkat NFkB conf=-171.2
Cc1cc2nnc(SCC(=O)NCc3ccco3)n2c2ccccc12,42.7,-184.1,-7.1,-19.7,58.4*,?,Jurkat NFkB conf=10.8
O=[N+]([O-])c1ccc(N/N=C/c2cccc(O)c2O)cc1,-23.9,-170.4,36.0,-111.6,80.9*,95.6*,Jurkat NFkB conf=-5.4
Cc1ccc(NS(=O)(=O)c2ccc(NC(=O)C(C)Sc3ccc(Cl)cc3)cc2)c(C)c1 (stereo not drawn),23.9,11.4,12.6,10.2,-6.8,76.8*,
Cc1ccc(-c2onc3ccc(C(=O)O)cc23)cc1,-13.0,-199.9,-16.5,-56.2,51.7*,-15.2,Jurkat NFkB conf=-1.4
COc1ccc(-c2cc(=O)oc3cc4occ(C)c4cc23)cc1,19.7,9.5,-2.6,0.9,-9.9,40.5,
CCOc1ccc(N(CC(=O)NCCc2ccccc2)C(=O)CCC(=O)Nc2nccs2)cc1,2.1,2.0,3.0,-21.2,-6.5,-7.7,
COc1ccccc1NC(=O)Nc1ccc(-n2ccc(C(F)(F)F)n2)cc1,-16.8,-211.5,-45.8,-109.8,-83.2,83.2*,
Cc1onc(-c2ccccc2Cl)c1C(N)=O,0.9,-4.6,-4.2,-1.8,-7.4,3.1,
CSc1nccc(N/N=C/c2ccccc2)n1,-126.5,-157.7,-56.5,-135.7,-159.7,3.0,Jurkat NFkB conf=-66.9
CN1C=C/C(=C\c2cc[n+](C)c3ccccc23)c2ccccc21,nt,74.0*,77.4*,nt,nt,nt,
Cc1cc(C(=O)CN2C(=O)C3CC=CCC3C2=O)c(C)n1-c1ccccc1 (stereo not drawn),0.2,16.9,-91.0,-199.4,-173.7,-3.5,Jurkat NFkB conf=-60.6
Cc1c(C2(O)CCCCC2)[nH]c2cc(C(F)(F)F)ccc12,-1.6,nt,-2.0,-3.7,2.3,?,
COC(=O)C1C(=O)c2c([nH]c(C(=O)OC3CCCCC3)c2C)CC1C (stereo not drawn),-113.0,-178.3,-23.9,-168.8,-163.2,25.4,Jurkat NFkB conf=-93.3
Cc1ccccc1C(=O)N1CCC(n2nccc2NC(=O)CCOc2ccccc2)CC1,-0.2,-6.0,-18.0,-27.6,-21.4,-5.8,
CC(C)(C)C1c2[nH]c3ccccc3c2CCN1CCCn1cccn1 (stereo not drawn),10.5,4.0,14.5,-13.6,5.4,0.8,
CCC1(c2ccccc2)SCC(c2ccccc2)=NC1=O (stereo not drawn),nt,nt,3.7,nt,nt,nt,
Oc1ccc(F)cc1-c1cc(-c2ccc3c(c2)OCCO3)n[nH]1,-99.8,-151.5,-5.4,-224.3,-160.0,41.7,Jurkat NFkB conf=-128.8
Cc1ccccc1NS(=O)(=O)c1ccc(N2CCCC2=O)cc1,34.5,48.7,-0.4,-83.2,53.9*,64.6,Jurkat NFkB conf=48.4
COC(=O)CSc1nc(N)c2c3c(sc2n1)C(c1ccccc1)SC(c1ccccc1)C3 (stereo not drawn),35.5,-42.2,8.7,-71.3,-11.1,+,
O=C(NCCCN1CCCCCC1)c1cc2c(=O)oc3ccccc3c2s1,27.1,-2.5,23.0,-2.1,-6.7,-21.1,
CC(C)Oc1ccc(S(=O)(=O)N2CCOCC2)cc1NC(=O)C(C)Oc1ccc(F)cc1 (stereo not drawn),11.9,3.5,10.3,2.5,-11.6,0.5,
Oc1ccccc1-c1cc(-c2ccccc2)n[nH]1,-205.2,nt,-1.2,-200.3,-181.3,nt,Jurkat NFkB conf=-81.2
Cc1cc(C)cc(C(=O)Nc2ccc(N3CCCC3)cc2)c1,-182.0,-120.5,-89.7,-127.6,-160.0,11.8,Jurkat NFkB conf=0.7
SMILES,Mdm2-MdmX inh,aSyn UTR inh,Gli-Sufu antag,697 NFkB inh,Jurkat NFkB inh,CSC inhib,others
COc1ccc(C/C(N)=N/OC(=O)c2cccc([N+](=O)[O-])c2)cc1,8.9,-3.2,1.7,-6.4,-15.1,4.3,
Nc1cc(Cl)ccc1Oc1ccc2ccccc2c1,-5.9,-138.4,-19.4,-11.2,-34.7,83.2*,
COc1ccc2cc(-c3ccsc3)ncc2c1,-199.8,nt,-76.2,-156.5,-150.6,-8.4,Jurkat NFkB conf=-92.2
CC(=O)Oc1ccc(C(=O)Nc2cccc(C(=O)NC(C)(C)C)c2)cc1,23.8,-37.3,1.2,-6.3,-3.6,-13.7,
CN(C)CCCN(C(=O)/C=C/c1cccs1)c1nc2c(F)cccc2s1,nt,19.3,2.7,nt,nt,nt,
CCN(CC)c1ccc(NC(=O)c2cc(OC)cc(OC)c2)c(C)c1,49.5,-22.6,46.2,-27.7,60.1*,nt,Jurkat NFkB conf=43.1
CC(C)OC(=O)CC1C(=O)NCCN1C(=O)COc1ccc(C(C)(C)C)cc1 (stereo not drawn),23.1,21.6,-7.7,7.5,4.5,3.2,
COCCn1c(-c2cccc([N+](=O)[O-])c2)nc2c1c(=O)[nH]c(=O)n2Cc1ccccc1,4.2,21.2,7.3,-19.1,-12.7,-10.4,
CN(C)S(=O)(=O)c1cccc(N=C2NN=C(c3ccccc3)CS2)c1,nt,nt,3.7,nt,nt,16.7,
COc1ccc(C(=O)CCNc2ccc(F)cc2)cc1,-21.7,-114.2,-48.1,-118.6,70.4*,25.5,Jurkat NFkB conf=-27.4
O=C(COC(=O)/C=C/c1ccccc1)NNC(=O)c1ccc([N+](=O)[O-])cc1,11.3,-1.0,-10.9,13.1,-1.3,-8.4,
COc1ccc(C(=O)/C=C2/c3ccccc3CC(C)(C)N2C)cc1,37.5,-18.6,34.0,-48.1,61.2*,51.7,Jurkat NFkB conf=-8.7
O=C(Nc1ccc(N2CCCCCC2)cc1)c1ccc[nH]1,-181.7,nt,-70.2,-109.9,-199.4,27.2,Jurkat NFkB conf=-37.2
CC1(C)OC(=CC=Nc2ccc(Cl)cc2)OC1(C)C,13.8,102.9*,-7.2,12.9,18.6,49.0,
CC(C)(C)[C@H]1COC(=O)[C@H](NC(=O)OCC2c3ccccc3-c3ccccc32)C/C=C\C[C@@H](CC(=O)N[C@H](CO)Cc2ccccc2)C(=O)N1,16.9,nt,39.9,10.6,-4.4,nt,
COc1cccc(-c2noc(-c3ccc4c(c3)OCO4)n2)c1,-143.6,-0.8,-88.0,-197.5,-184.9,18.1,Jurkat NFkB conf=-102.3
O=C(CSc1nnc(-c2ccco2)o1)N1c2ccccc2CCc2ccccc21,17.9,9.2,9.4,-8.2,15.7,-8.7,
Nc1nonc1-n1nnc(C(=O)N/N=C/c2ccc(Cl)cc2Cl)c1CN1CCCCC1,9.8,-19.0,-3.9,11.2,-5.7,nt,
CCOC(=O)c1nnn(CC(=O)N2N=C(c3ccc(Cl)cc3)CC2c2ccccc2)c1C(=O)OCC (stereo not drawn),-12.6,-2.1,2.7,0.9,4.7,0.7,
O=[N+]([O-])c1ccc(O)c(/C=N/Nc2ccc(Cl)nn2)c1,40.2,100.1*,86.1*,-121.2,53.4*,106.8*,Jurkat NFkB conf=78.2*
Cc1ccsc1C(=O)N/N=C/c1ccc2c(c1)OCO2,-207.5,-98.9,-80.3,-196.4,-153.7,30.3,Jurkat NFkB conf=-70.5
COc1cc(C(=O)N/N=C/c2cc([N+](=O)[O-])cs2)cc(OC)c1OC,33.6,50.3,21.0,-17.1,67.4*,51.6,Jurkat NFkB conf=42.3

# Bioassay records (PubChem BioAssay)
